The record followed here is PubChem BioAssay AID504332 (National Center for Advancing Translational Sciences (NCATS), 2011).

Structures are written as SMILES. The whole screen tested about 350,000 compounds, of which about 31,000 (8.9%) were called active. Entries that show only a call come without a potency. Roughly 15% stayed inconclusive and do not appear here. This is one part of a sample in which actives are shown more often than they occur. Unmarked numbers belong to inactive results. Calls follow the shape of the dose curve; as a rule, active = well fitted inhibition curve with a large enough effect; inconclusive = small, poorly fitted or top-dose-only effect; inactive = no such curve, though single readings can be large or run the other way.
Potency is read from the fitted curve at half-maximal effect.

The target in this assay is Histone-lysine N-methyltransferase EHMT2 (Homo sapiens) (UniProt Q96KQ7). As to the kind of experiment: qHTS Assay for Inhibitors of Histone Lysine Methyltransferase G9a. Also: nearly all actives have a fitted effect of over 75% in size. Particulars: G9a H3K9 monomethylation, AlphaScreen, 2 h; series mostly up to 59 µM. The procedure, abridged: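 Step 1: enzyme (final 20 nM) with compound, 15 min RT. Step 2: substrate peptide 500 nM and SAM 20 uM, 2 h RT. Step 3: anti-H3K9me1 antibody and AlphaScreen beads, 10 min, then plate read.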
Histone-lysine N-methyltransferase EHMT2 (Homo sapiens), sequence (Q96KQ7 913-1193 limits assumed): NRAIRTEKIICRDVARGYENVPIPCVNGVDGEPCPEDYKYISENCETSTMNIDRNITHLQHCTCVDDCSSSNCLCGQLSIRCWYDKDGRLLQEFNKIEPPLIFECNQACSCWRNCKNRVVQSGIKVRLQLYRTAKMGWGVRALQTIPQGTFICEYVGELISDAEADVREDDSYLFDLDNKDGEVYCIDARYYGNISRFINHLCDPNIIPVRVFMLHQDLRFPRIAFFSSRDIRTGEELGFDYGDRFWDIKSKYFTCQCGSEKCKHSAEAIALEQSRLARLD
For orientation: qHTS replaces the single test concentration by a dilution series.
With `COc1ccc(F)cc1S(=O)(=O)Nc1ccc2c(c1)OCO2`, the Potency result is “inactive”. On the same count and under the same terms, in the case of `c1ccc(COc2nsnc2N2CCOCC2)cc1` it was 14.1 µM (active); in that of `CCOc1ccc(Nc2nc3c(S(=O)(=O)c4cccc(Cl)c4)nnn3c3ccsc23)cc1`, “inactive”; in that of `COc1cccc(NC(=O)C2CCN(c3cc(C)nc4c(-c5ccc(Cl)cc5)c(C)nn34)CC2)c1`, “inactive”. On to `COc1ccc(C2NC(=O)N(C)C(C)=C2[N+](=O)[O-])cc1` (stereo unspecified), for which the Potency result is “inactive”. `Cc1cc(OC(C)C(=O)NC2CC(C)(C)NC(C)(C)C2)c2c(C)cc(=O)oc2c1` (stereo unspecified): the activity, negative = inhibition is 15.6% [at 102 µM]. Regarding `N#CC1=C(N)N(c2ccc(F)cc2)C(=O)C1`, the Potency is 39.8 µM (active). The same measure, in the same setting: in the case of `Fc1ccc(COc2cccc(-c3n[nH]c(=S)o3)c2)cc1` it was 5.01 µM (active); in that of `Cc1ccc(-n2c(SCC(=O)N3c4ccccc4Sc4ccccc43)nnc2-c2ccncc2)cc1`, “inactive”; in that of `COc1cccc(NC(=O)CN(C)C(=O)CSCc2nc3scc(-c4cccs4)c3c(=O)[nH]2)c1`, “inactive”. On the same count and under the same terms, in the case of `Cc1ccc2nc(-c3cccnc3)c(NC3CCCC3)n2c1` it was “inactive”; in that of `Cc1nc(N2CCOCC2)c2c(C(=O)NCc3cccc(Cl)c3)c(C)oc2n1`, “inactive”; in that of `COc1ccc(CCNC(=O)c2ccc3c(c2)sc2nc(-c4ccc(C)cc4)cn23)cc1OC`, “inactive”. Regarding `Cn1c(=O)c2[nH]c(NCC3CCCO3)nc2n(-c2ccccc2)c1=O` (stereo unspecified), the Potency is 8.91 µM (active). For the compound `CCOc1ccc(C(=O)CCC(=O)Nc2ccncc2)cc1`, the activity, negative = inhibition is -14% [at 12.7 µM]. Still for that read-out and setting: the figure for `O=C1C(=O)N(CCCN2CCOCC2)C(c2ccc([N+](=O)[O-])cc2)/C1=C(\O)c1ccc2c(c1)OCCO2` (stereo unspecified) is -12.3% [at 0.0925 µM].

As to `O=C(c1ccc(F)cc1)N1CCCC(c2nc(-c3cccs3)no2)C1` (stereo unspecified), the Potency result was “inactive”.

Turning to `Cc1cc(NS(=O)(=O)c2ccc(NC(=O)c3ccccc3C)cc2)nc(C)n1`, the Potency entry is “inactive”. `C#CCOc1ccccc1/C=C1/C(=O)ON=C1C`: the activity, negative = inhibition was -20.2% [at 102 µM].

For `O=C(CSc1nnc(-c2ccc(NS(=O)(=O)c3ccccc3)cc2)o1)NCC1CCCO1` (stereo unspecified), the Potency entry was “inactive”. As for `CCOC(=O)C1CCN(C(=O)Nc2cccc(OC)c2)CC1`, the Potency entry is “inactive”. On the same count and under the same terms, in the case of `O=C1CC(c2ccccc2)C(=O)N1c1cccc(O)c1` (stereo unspecified) it was “inactive”; in that of `O=C(CNCc1ccco1)Nc1cc(S(=O)(=O)N2CCOCC2)ccc1N1CCCC1`, 50.1 µM (active). `COc1ccc(NC(=O)COC(=O)c2n[nH]c3ccccc23)c(OC)c1`: the activity, negative = inhibition is 3.57% [at 12.7 µM].

For `COc1cccc(C(=O)NCc2ccc3c(c2)CCN3C(=O)c2ccncc2)c1`, the Potency result was “inactive”. For the compound `O=C(CN1CCCCCC1)Nc1ccc(Br)cc1[N+](=O)[O-]`, the Potency was 35.5 µM (active). `O=C(NC1CCCCCC1)C1CCN(C(=O)c2ccc(Cl)cc2)CC1`: the activity, negative = inhibition was 6.11% [at 12.7 µM]. For `CC1CCCN(CC(=O)Nc2cc(Cl)ccc2Oc2ccccc2)C1` (stereo unspecified), the Potency result was “inactive”. As for `COc1ccccc1C(=O)N1CCN=C1SCc1cccnc1`, the activity, negative = inhibition was 4.75% [at 12.7 µM].

On to `C=C(C)C1CC=C(C)/C(=N/NC(=O)CCCNc2cccc(C)c2)C1` (stereo unspecified), for which the Potency entry was “inactive”.

With `Cc1ccc(NC(=O)c2cccc(S(=O)(=O)N3CCCc4ccccc43)c2)nc1`, the Potency result was “inactive”. Consider `CCOC(=O)c1c(NC(=S)Nc2ccccc2)sc2c1CCN(C)C2`, for which the Potency is 44.7 µM (active). Same read-out and setting: in the case of `O=C(CNCc1cccs1)Nc1cc(S(=O)(=O)N2CCCC2)ccc1Cl` it was “inactive”. As for `Cc1ccc(/C=N/NC(=S)Nc2cccc(S(=O)(=O)N(C)C)c2)o1`, the Potency is 50.1 µM (active). Same read-out and setting: the entry for `Cc1ccc(NC(=S)Nc2ccc(F)cc2)cc1` is “inactive”; for `COc1ccc(S(=O)(=O)c2c(Nc3cccc(Cl)c3)sc(C(=O)c3ccccc3)c2N)cc1` it is “inactive”. On the same count and under the same terms, in the case of `O=S(=O)(NCC(c1ccco1)N1CCOCC1)c1cc(F)ccc1F` (stereo unspecified) it was “inactive”; in that of `Cc1ccc(OCCC(=O)OCC(=O)N2c3ccccc3NC(=O)C2(C)C)cc1`, “inactive”; in that of `O=C(Nc1ccc2c(c1)nc1n2CCCCC1)c1cc(S(=O)(=O)N2CCOCC2)ccc1Cl`, “inactive”. On to `CCC(C)N(C(=O)CSc1ncnc2c1cnn2-c1ccccc1)C1CCS(=O)(=O)C1` (stereo unspecified), for which the activity, negative = inhibition was 17.2% [at 2.33 µM]. For the compound `CCOC(=O)c1ccc(NC(=O)CC2C(=O)N(c3cccc(OC)c3)C(=O)N2C2CCCCC2)cc1` (stereo unspecified), the Potency result was “inactive”. `Cc1ccc(/C=C/C(=O)Nc2ccc([N+](=O)[O-])c(NC(=O)/C=C/c3ccc(C)o3)c2)o1`: the Potency was 22.4 µM (active). Same read-out and setting: the entry for `O=C(CNS(=O)(=O)c1cccs1)N1CCN(c2ccccc2Cl)CC1` is “inactive”; for `Cc1ccc(S(=O)(=O)N2CCC(C(=O)OCC(=O)N(C)c3ccccc3)CC2)cc1C` it is “inactive”; for `CCOc1ncccc1C(=O)NNC(=O)c1cccc(S(=O)(=O)Nc2ccccc2OC)c1` it is “inactive”. Regarding `CN1C2CCC1CC(NC(=O)c1ccc([N+](=O)[O-])cc1)C2` (stereo unspecified), the Potency result was “inactive”. In the case of `CCOC(=O)c1cc(=O)c2ccc(OCc3ccccc3)cc2o1`, the activity, negative = inhibition is -4.05% [at 102 µM]. For `COC(=O)C1(C)NC(c2ccc(F)cc2)C2C(=O)N(c3ccccc3)C(=O)C21` (stereo unspecified), the activity, negative = inhibition was 2.5% [at 102 µM].

As for `C#CC(C)(CC)NC(=O)Cn1nnc(-c2ccc(OCc3c(F)cccc3Cl)cc2)n1` (stereo unspecified), the Potency entry was “inactive”. Still for that read-out and setting: in the case of `O=C(CCCC(=O)N1CCN(c2cccc(Cl)c2)CC1)c1ccccc1` it was “inactive”; in that of `COc1ccc(OCCCON2C(=O)c3ccccc3C2=O)cc1`, “inactive”; in that of `CCOc1ccccc1NC(=O)Cn1nnc(C(=O)Nc2ccc(C)c(C)c2)c1N`, “inactive”.

`CC(CCc1ccccc1)NC(=O)COC(=O)c1ccc(F)cc1` (stereo unspecified): the activity, negative = inhibition was -3.05% [at 102 µM]. As to `COc1ccc(OCC(O)CNC(=O)Nc2ccc(Cl)cc2)cc1` (stereo unspecified), the Potency entry is “inactive”. The same measure, in the same setting: the figure for `CCc1c(C)[nH]c(=S)c(C#N)c1C` is 1.12 µM (active); for `O=C(CC1CCCCC1)NCc1ccccc1` it is “inactive”; for `Cc1ccc(-c2nc(CS(=O)(=O)CC(=O)NCc3ccccc3Cl)c(C)o2)cc1` it is “inactive”.

Take `CSCCC1NC2(C(=O)Nc3ccc(Cl)cc32)[C@@H]2C(=O)N(C3CCCC3)C(=O)[C@H]12` (stereo partly specified): the Potency is 50.1 µM (active). `Cc1ccc(NS(=O)(=O)c2cccs2)cc1S(=O)(=O)N1CCCCCC1`: the Potency entry is “inactive”. Take `COc1ccc(Cl)cc1S(=O)(=O)N1CCN(CC(=O)C(C)(C)C)CC1`: the Potency is 44.7 µM (active). For the compound `CC(C)C12CN3CC(C(C)C)(CN(C1)C3c1ccc(OCc3ccccc3)cc1)C2=O` (stereo unspecified), the Potency result is “inactive”.

Turning to `O=C1CC(c2cccc(Cl)c2)CC(O)=C1C=Nc1ccccc1` (stereo unspecified), the Potency result was “inactive”.

For the compound `COc1cc(C(=O)Nn2c(CC(C)C)nc3ccccc3c2=O)cc(OC)c1OC`, the Potency entry is “inactive”. On the same count and under the same terms, the figure for `Cc1cccc(NC(=O)CSc2nnc(NC(=O)CN3CCOCC3)s2)c1` is 7.08 µM (active). Still for that read-out and setting: in the case of `Oc1ccccc1C1=NN(c2ccccc2)C(c2ccccc2)C1` (stereo unspecified) it was “inactive”.

`CCOC(=O)c1c(-c2ccccc2)oc2cc(Br)c(O)cc12`: the activity, negative = inhibition is 16.8% [at 102 µM].

`CNC(=S)NNC(=O)c1ccc(N(C)C)cc1`: the Potency entry is “inactive”. With `Cn1c(CNc2nc(-c3ccccc3)cs2)nnc1SCC(=O)c1ccccc1`, the Potency was 39.8 µM (active). `COc1ccc(NC(=O)COC(=O)Cn2c(C)nc3ccccc32)cc1OC`: the Potency result was “inactive”. The same measure, in the same setting: the figure for `Cc1cc(N2C(=O)C(O)=C(C(=O)c3ccc(C)o3)C2c2ccc(OCc3ccccc3)cc2)no1` (stereo unspecified) is 31.6 µM (active); for `COC(=O)c1ccccc1NS(=O)(=O)c1ccc2c(c1)CCCN2C(C)=O` it is “inactive”; for `CCCCSc1ncnc2c1sc1nc(N3CCOCC3)c3c(c12)CCCC3` it is “inactive”. As to `O=C(N/N=C\c1ccc(Br)cc1)c1ccc(Cn2cccn2)o1`, the Potency entry was “inactive”.

With `CCOC(=O)CNC(=O)c1nn(-c2cccc(OC)c2)c(=O)c2ccccc12`, the Potency result was “inactive”. As to `COc1cc(OC)cc(C(=O)NCCc2csc3nc(-c4ccccc4F)nn23)c1`, the Potency entry is “inactive”. On the same count and under the same terms, in the case of `CN(C)CCn1c(=S)[nH]c2ccc(Cl)cc2c1=O` it was 50.1 µM (active); in that of `CCOC(=O)c1ccc(NC(=S)Nc2cc(C)cc(C)n2)cc1`, “inactive”; in that of `C/C(=N\Nc1ncc(Cl)cc1Cl)c1cccs1`, “inactive”. The same measure, in the same setting: in the case of `CCCCC(CC)CNC(=O)CCCCn1c(=O)[nH]c2ccsc2c1=O` (stereo unspecified) it was “inactive”; in that of `COc1ccc2nc(Nc3nc(-c4cc5ccccc5oc4=O)cs3)sc2c1`, “inactive”; in that of `COC(=O)c1c(-c2ccc(C)cc2)csc1N`, 31.6 µM (active). For the compound `NS(=O)(=O)c1ccc(NC(=O)C(=O)Nc2ccc3nc4n(c(=O)c3c2)CCCCC4)cc1`, the Potency entry is “inactive”. Consider `Cc1ccc(/C=C/C(=O)OCC(=O)Nc2cccnc2Cl)cc1`, for which the activity, negative = inhibition is 5.18% [at 12.7 µM].

As to `CCN1C(=O)c2cccc3c(S(=O)(=O)Nc4ccccc4O)ccc1c23`, the Potency is 44.7 µM (active). Still for that read-out and setting: the entry for `COc1cccc(-n2c(=O)c3c(C)c(C(=O)N(C)C)sc3n(Cc3cccc(C)c3)c2=O)c1` is “inactive”; for `O=S(=O)(O)c1nc2ccccc2n1Cc1ccc(Cl)cc1Cl` it is “inactive”.

For `COc1ccccc1CN1CCC(CNC(=O)c2cnn(-c3ccccc3Cl)c2C2CCN(C(=O)OC(C)(C)C)CC2)CC1`, the Potency result was “inactive”. Still for that read-out and setting: in the case of `COC(=O)c1cn(C(=O)c2ccc(Cl)cc2)c2ccccc12` it was “inactive”; in that of `COc1ccc(C(=O)NCC(c2ccc(N(C)C)cc2)N2CCc3ccccc32)c(OC)c1` (stereo unspecified), “inactive”; in that of `COc1ccc(-c2noc(CSc3nc(C)cc(=O)[nH]3)n2)cc1OC`, “inactive”. For `O=C(CSc1ccc(-c2ccco2)nn1)Nc1cccc(F)c1`, the Potency is 15.8 µM (active). As for `COc1ccc(-c2c(-c3ccc(OC)cc3O)nc(C)nc2C(F)(F)F)cc1`, the Potency entry is “inactive”. The same measure, in the same setting: in the case of `COc1ccc(Nc2ncc3c(n2)CCN(C(=O)OC(C)(C)C)C3)cc1` it was “inactive”. With `O=C(COC(=O)c1ncc(Cl)c(Cl)c1Cl)NCc1ccccc1`, the Potency result is “inactive”. As to `Cc1cc(C)c2c(-c3ccc(F)cc3)c(C#N)c(=O)n(C)c2n1`, the activity, negative = inhibition was -7.15% [at 102 µM].

Turning to `C=CCOc1ccc(/C=C/C(=O)OCC(=O)NCC2CCCO2)cc1` (stereo unspecified), the activity, negative = inhibition was 6.35% [at 12.7 µM].
